Assay results from PubChem BioAssay AID588473 (Sanford-Burnham Center for Chemical Genomics, 2011).
Screen size: about 350,000 compounds; about 1,600 (0.46%) were called active.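 Rule for the calls: active = activation of at least 50%, plus an integration ratio under a set limit after plate pattern correction; inactive = the rest.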 The entries come from a sample that favours actives as a whole.

system: CRF-binding protein / CRF receptor 2 complex (human); experiment: activators of CRF-R2 with CRF-BP – cell-based, HEK293, calcium dye fluorescence, uHTS, primary screen (AID 588473); conditions: calcium dye fluorescence (FLIPR), at 13.2 µM, hits give high values, percent of saturating CRF peptide response;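 note: plate controls were neutral control wells without compound for no effect and CRF at EC100 for full effect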

| SMILES | activation |
| --- | --- |
| CCOC(=O)[C@H]1[C@H]2COc3ccccc3[C@@H]2N2C(=O)CN(Cc3ccccc3)C(=O)[C@@]12C | -0.27% (inactive) |
| CC(C)c1nc(CNC(=O)CC2C(=O)NCCN2Cc2ccoc2)cs1 (stereo unspecified) | 3.31% (inactive) |
| Cc1ccc(-n2c(C)cc(C(=O)CSc3nnc4ccccn34)c2C)cc1 | -0.98% (inactive) |
| CC1Cc2nc(SCC(=O)Nc3ccccc3F)n(C)c(=O)c2S1 (stereo unspecified) | -2.32% (inactive) |
| Cc1nn(CC#N)c(=O)n1N(C)c1ncc(C(F)(F)F)cc1Cl | 1.06% (inactive) |
| COc1ccc2c(c1)OC(O)(C(F)(F)C(F)F)CC2=O (stereo unspecified) | 66.2% (active) |
| CC1CC(NC(=O)/C(C#N)=C/c2ccc[nH]2)CC(C)(C)C1 (stereo unspecified) | 2.1% (inactive) |
| CCOc1ccccc1NC(=S)NC(=O)CCc1ccccc1 | 0.36% (inactive) |
| Cc1cc(C(=O)COC(=O)C2CC2)c(C)n1-c1ccc(F)cc1 | -3.55% (inactive) |
| CC(C)(C)C1CCc2c(sc3nc(SCC(N)=O)nc(N)c23)C1 (stereo unspecified) | 0.65% (inactive) |
| Cc1ccc(C(=O)N/C(=C/c2ccco2)C(=O)NCCc2c[nH]c3ccccc23)cc1C | -0.5% (inactive) |
| CC(=O)Nc1ccccc1Sc1ccc2c3c(cccc13)C(=O)N(c1ccc(C)cc1)C2=O | 87.7% (active) |
| CCCCC(=O)NNC(=S)NC(=O)C(c1ccccc1)c1ccccc1 | 135% (active) |
| CN(Cc1ccccc1Cl)C(=O)C1CCC(=O)N(CCc2cccc(F)c2)C1 (stereo unspecified) | 0.61% (inactive) |
| O=S1(=O)C=C(SCCN2CCCC2)c2ccccc21 | 0.69% (inactive) |
| Cc1ccc(C)c(NC(=O)COC(=O)Cn2c(C)csc2=O)c1 | 1.31% (inactive) |
| CN(NS(=O)(=O)c1cccs1)c1ncc(C(F)(F)F)cc1Cl | -0.09% (inactive) |
| COc1ccc(CCNC(=O)CN(c2ccccc2)S(=O)(=O)c2ccccc2)cc1 | -0.58% (inactive) |
| CCN(CC)c1ccc2oc(=O)c(C)nc2c1 | 111% (active) |
| CC(C)(C)OC(=O)NCCCCCC(=O)N/N=C/c1coc2ccccc2c1=O | -5.17% (inactive) |
| COc1ccc(C(=O)NNC(=S)NC(=O)c2ccccc2)cc1 | 123% (active) |
| O=C(CN1CCN(C2CCS(=O)(=O)C2)CC1)N1N=C(c2ccc(Cl)cc2)CC1c1ccco1 (stereo unspecified) | 0.41% (inactive) |
| CCCCCCCC[n+]1cccc(C(=O)N2c3c(nc(N)[nH]c3=O)NC(C)C2C)c1 (stereo unspecified) | -1.35% (inactive) |
| CNc1nc2c(C)cccn2c(=O)c1C=Nc1ccc(OC)cc1 | -0.9% (inactive) |
| Cn1cccc1C(=O)NNC(=O)COc1ccc(Br)cc1 | 0.35% (inactive) |
| Cc1cc(NS(=O)(=O)c2ccc(NC(=O)c3cccc(OC(F)F)c3)cc2)nc(C)n1 | 73.2% (active) |

| SMILES | activation |
| --- | --- |
| O=S(=O)(N/N=C\c1cccn1-c1ccccc1)c1ccc2ccccc2c1 | -1.5% (inactive) |
| COc1ccc(-c2nnc(NC(=O)CS(=O)(=O)c3ccc(Cl)cc3)o2)c(OC)c1 | -1.55% (inactive) |
| O=C(c1cccs1)N1CCCC(c2nc(-c3ccc(F)cc3)no2)C1 (stereo unspecified) | -3.55% (inactive) |
| COc1cc(/C=C2\CCCc3c2nc2ccccc2c3C(=O)O)cc(Cl)c1O | 0.27% (inactive) |
| Cc1cc(NS(=O)(=O)c2ccc(NC(=O)c3cccnc3)cc2)nc(C)n1 | -0.63% (inactive) |
| CCCN1C2CCCC1CC(NC(=O)NC13CC4CC(CC(C4)C1)C3)C2 (stereo unspecified) | 0.55% (inactive) |
| N#C/C=C(/c1ccc(F)cc1)N1CCOCC1 | -1.81% (inactive) |
| CCn1c(=O)c2ccccc2n(CC(=O)N2CCCc3ccccc32)c1=O | 0.82% (inactive) |
| COc1ccc(-n2c(-c3ccc(Cl)cc3)n[nH]c2=S)c(OC)c1 | -2.26% (inactive) |
| COc1cc(OC)cc(C(=O)NC(C(=O)N2CCC2)C(C)C)c1 (stereo unspecified) | 2.01% (inactive) |
| COc1ccc(NC(C(=O)Nc2cccc(C(C)=O)c2)c2ccccc2)cc1 (stereo unspecified) | -0.34% (inactive) |
| O=C(Nc1cccc2ccccc12)c1onc2c1CCCC2 | -2.42% (inactive) |
| CC(Oc1ccc2ccccc2c1)C(=O)NNC(=S)NC(=O)c1ccco1 (stereo unspecified) | 58.2% (active) |
| COc1ccc(Br)cc1CN(C)CC(=O)Nc1cc([N+](=O)[O-])ccc1OC | 0.1% (inactive) |
| COc1ccc(N(CC(=O)N2CCCCCC2)S(=O)(=O)c2ccccc2)cc1 | 0.06% (inactive) |
| O=C1NC[C@@H](c2ccccc2)OC(=O)[C@H](Cc2ccc(F)cc2)CC/C=C/C[C@H]1CC(=O)N(CCO)Cc1ccccc1 | 54.7% (active) |
| O=C(OCc1cn(-c2ccc(Cl)c(Cl)c2)nn1)c1ccccc1Cl | 5.3% (inactive) |
| CC(C)n1c(-c2ccncc2)n[nH]c1=S | -1.12% (inactive) |
| CC(=O)NC(CC(=O)Nc1nccs1)c1ccccc1 (stereo unspecified) | 2.22% (inactive) |
| CCCCCCSc1ccc([C@@H]2[C@@H]3C(=O)N(CC)C(=O)[C@@H]3[C@]3(C(=O)OC)CCCCN23)cc1OC | 5.06% (inactive) |
| CC(C)(C)SCCNC(=O)c1cccc([N+](=O)[O-])c1 | -0.01% (inactive) |
| CN(C)c1ccc(C=C2C(=O)OC3(CCCC3)OC2=O)cc1 | 23.8% (inactive) |
| COc1cccc(/C=C2\SC(=S)N(CCCC(=O)N3CCOCC3)C2=O)c1 | 2.11% (inactive) |
| Cc1cccc(NC(=O)CCN2CC(C)CC(C)C2)c1 (stereo unspecified) | -0.13% (inactive) |
| NC(=O)c1ccc(NC(=O)COC(=O)c2c3c(nc4ccccc24)/C(=C\c2ccc4c(c2)OCO4)CCC3)cc1 | 255% (active) |
